Screens: PubChem BioAssay, several laboratories
Vc quorum ag = quorum light induction in luxS cqsA deficient V. cholerae. V. cholerae BH1578 lux reporter, luminescence, 6 h. activation, % at 18.7 µM. hit rate 0.16% among 350,000. AID 588436; in the data active = activation mostly above about 9.7%, no sharp cut-off
Mtb FBA inh = inhibits M. tuberculosis FBA enzyme | P9WQA3 | purified M. tuberculosis FBA, fluorescence read-out | inhibition, % at 1 µM | hit rate 2.3% among 360,000 | AID 588726; in the data active = inhibition above about 27%
Target sequence (P9WQA3 whole entry, looked up): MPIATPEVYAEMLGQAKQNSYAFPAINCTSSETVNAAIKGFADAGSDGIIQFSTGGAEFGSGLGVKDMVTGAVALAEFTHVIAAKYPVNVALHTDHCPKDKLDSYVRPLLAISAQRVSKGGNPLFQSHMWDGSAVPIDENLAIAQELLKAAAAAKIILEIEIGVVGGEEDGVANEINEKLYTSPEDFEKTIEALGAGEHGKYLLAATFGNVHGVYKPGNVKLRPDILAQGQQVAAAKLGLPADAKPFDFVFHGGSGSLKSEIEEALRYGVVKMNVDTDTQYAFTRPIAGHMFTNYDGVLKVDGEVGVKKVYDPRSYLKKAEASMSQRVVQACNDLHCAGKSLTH
CCHF vOTU inh = CCHFV vOTU protease inhibition. Pep-AMC fluorescence. AID 651958. inhibition, % at 11.5 µM. hit rate 0.55% among 370,000
GDH-TPI inh = GDH-TPI coupled enzyme inhibition counter-screen; AID 588335; GDH-TPI coupled enzyme counterscreen, NADH absorbance; inhibition, % at 4.8 µM; hit rate 1.2% among 360,000
Hits are given with their value; . = inactive; / = not tested or not shown; + = active, no number. This is a sample that favours compounds with a hit; in the whole collection about 3.9% have one here. Cut-off read from the data, not from the text of the source, unless noted: active = inhibition above about 30%; inactive = the rest.

SMILES	Vc quorum ag	Mtb FBA inh	CCHF vOTU inh	GDH-TPI inh
CCN(CC)c1ccc(/C=N/n2nnnc2N)c(O)c1	.	.	.	37.8
CCOc1ccccc1NC(=O)c1ccc(S(=O)(=O)N(C)C)cc1	/	.	.	.
CCN1CCN(C(=O)c2cc3c(=O)n4ccccc4nc3s2)CC1	.	192	.	.
COc1ccc(C(=O)NCCN2C(=O)S/C(=C\c3cccnc3)C2=O)c(OC)c1OC	.	.	.	32.6
Cc1noc(NS(=O)(=O)c2ccc(NC(=O)c3cnc4scc(C)n4c3=O)cc2)c1C	.	.	.	49
CNc1nnc(-c2ccc(OC)cc2)s1	.	.	.	.
CCCCCN(C(=O)CN1CCC(Cc2ccccc2)CC1)c1c(N)n(CCCC)c(=O)[nH]c1=O	.	.	.	.
Cc1cc(C)nc(NC(=O)/C=C/c2cccs2)c1	.	.	.	47.4
CCN(CC)C(=O)c1sc(NC(=O)Cc2ccccc2)c(C#N)c1C	.	.	.	.
COc1ccc(C2C3=C(CCCC3=O)Nc3nc(SCc4ccccc4)nn32)cc1OC (stereo not drawn)	.	.	.	.
COc1cc2c(cc1OC)-c1cc(OCCN3CCOCC3)nc(=O)n1CC2	.	+	.	32
Cc1cc(C)nc(NC2=NCCS2)n1	.	.	.	.
CCOC(=O)c1c(-c2ccccc2)oc2ccc(OC(C)C(=O)O)cc12 (stereo not drawn)	.	164.9	.	.
COc1cc(OC)nc(C(NC(=O)C2CCN(Cc3ccc(Oc4ccccc4)cc3)CC2)c2ccc(F)cc2)n1 (stereo not drawn)	.	.	.	.
COc1ccc(C(=O)NCC(=O)Nc2cccc(S(=O)(=O)N3CCCC3)c2)cc1	.	.	.	.
O=C(N/N=C/c1ccc(O)cc1)c1cccc(N/N=C/c2ccc(O)cc2)c1	.	.	.	37
O=C(NNc1ccccc1)C(=O)NNc1ccccc1	.	.	.	.
COc1ccccc1NC=C1C(=O)OC2(CCCCC2)OC1=O	.	.	.	33.0
COCCN1C=C(C(=O)OC)C(c2ccc(Cl)cc2)C(C(=O)OC)=C1	.	+	.	.
O=C(NC1=NCCS1)c1ccc(-c2ccc(Cl)cc2)o1	.	136	.	55
CCCc1cc(NCCCO)n2c(nc3ccccc32)c1C#N	.	+	.	.
COc1cc(CNS(=O)(=O)c2ccc3c(c2)CC(C)N3C(=O)C2CCC2)cc(OC)c1OC (stereo not drawn)	.	.	.	.
COc1ccccc1CNC(=O)CCc1c(C)nc2cc(-c3ccccc3OC)nn2c1C	.	.	.	.
N#Cc1nc(-c2ccc(F)cc2)oc1N1CCCCC1	.	178.2	.	.
CCOC(=O)c1c(-c2ccc(OC)cc2)oc2ccc(OC(=O)N(C)C)cc12	.	+	.	.
SMILES	Vc quorum ag	Mtb FBA inh	CCHF vOTU inh	GDH-TPI inh
N#Cc1c(-c2ccncc2)cc(-c2ccc(F)cc2)nc1N	.	125	.	.
CCOC(=O)CC1C(=O)NCCN1C(=O)c1cc2c(=O)n3cccc(C)c3nc2s1 (stereo not drawn)	.	162	.	.
COc1cccc(/C=N/n2c(N)c(S(=O)(=O)c3cccs3)c3nc4ccccc4nc32)c1OC	.	.	.	.
CN1/C(=C\C=N\NC(=O)c2ccc(O)cc2)C(C)(C)c2ccccc21	.	.	.	39.5
Cc1ccc(NC(=S)N/N=C/c2ccc(Cl)c([N+](=O)[O-])c2)cc1	.	.	.	33.3
Cc1cc(C(F)(F)F)nc2c(Cl)c(C(C)(C)C)nn12	.	.	.	.
CCN(CC(=O)N1CCN(Cc2ccccc2)CC1)S(=O)(=O)c1ccc(F)cc1	.	.	.	.
CC(C)(C)OC(=O)NCc1ccc(CNC(=O)c2nc[nH]c2C(=O)N2CCN(C(=O)OC(C)(C)C)CC2)cc1	.	.	.	.
COc1ccc(NC(=O)CN(C)C(=O)CSc2nc3ccccc3s2)cc1	20.0	.	.	.
Cc1nc(N2CCC(C(N)=O)CC2)c2nnn(Cc3ccccc3)c2n1	.	.	.	.
O=C(O)C1C2C=CC3(CN(C/C=C/c4ccccc4)C(=O)C13)O2 (stereo not drawn)	.	.	.	.
CCC1(c2ccc(F)cc2)NC(=O)N(CC(=O)N2CCc3ccccc3C2)C1=O (stereo not drawn)	.	.	.	.
CC(=O)Nc1ccc(S(=O)(=O)N2C(C)CCCC2C)cc1 (stereo not drawn)	.	.	.	.
CCC[C@@H](NS(=O)(=O)c1ccc(C)cc1)C(=O)Oc1ccc2c3c(c(=O)oc2c1)CCC3	.	+	.	.
O=C(c1ccccc1Oc1ccccc1)N1CCN(c2ccccc2)CC1	.	.	.	.
COc1cc(/C=N/Nc2nc(=O)[nH]nc2C)ccc1O	.	.	.	32.5
COCC(=O)N1CCC(Oc2ccc(C(=O)NC(C)c3csc(C)n3)cc2)CC1 (stereo not drawn)	.	.	.	.
Nc1nc(NC(=O)/C=C\C(=O)O)nn1-c1ccccc1	.	.	.	.
C/C(=N\Nc1c([N+](=O)[O-])c(C)nn1C)c1ccc(F)cc1F	.	.	.	33
Cc1cc(O)c2c(c1)C(O)(C1OC(CO)C(O)C(O)C1O)c1cccc(O)c1C2=O (stereo not drawn)	.	.	.	.
